SARS PLP yeast – qHTS of Yeast-based Assay for SARS-CoV PLP. S. cerevisiae expressing SARS-CoV PLpro, growth rescue. Potency, µM (top dose mostly 32.9 µM), inactives show top-dose activity, positive = growth rescue, most hits filed as activators. 330,000 compounds, 0.19% hits; also: potency is read from the fitted curve at half-maximal effect; 0% is about no effect; nearly all actives have a fitted effect of over 55% in size
Shiga inhibitor – A qHTS for Small Molecule Inhibitors of Shiga Toxin; Vero cells, Shiga toxin protein synthesis inhibition reporter; inhibition, % at 38.7 µM; 290,000 compounds, 9.2% hits; in the data active = inhibition mostly above about 28%, no sharp cut-off; inactive = mostly below about 43%; also: 0% is about no effect
Cycloheximide cs – Cycloheximide Counterscreen for Small Molecule Inhibitors of Shiga Toxin; cell reporter, cycloheximide protein synthesis inhibition counterscreen; max response, %; 300,000 compounds, 12% hits; in the data active = max response mostly above about 13%, no sharp cut-off; inactive = mostly below about 14%; also: read at 38.3 µM for the half of the compounds with a filed dose; 0% is about no effect
NS1 inh – qHTS Assay for Inhibitors of Influenza NS1 Protein Function | Potency, µM (top dose mostly 46.1 µM), for inactives: at the highest dose activity, positive = more growth | 270,000 compounds, 0.4% hits | AID 2326, 2010; also: potency is read from the fitted curve at half-maximal effect; actives are rising curves; nearly all actives have a fitted effect of over 50% in size
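Compounds were scored for reversing the slow growth caused by influenza A NS1 in S. cerevisiae, measured by optical density at 600 nm. Assay medium contained 2% galactose at pH 6.0; NS1-free yeast of the same strain were the positive control.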
Numbers without * were called inactive; ? = inconclusive; . = no result given; + = active, no number. Shown are actives, neighbours in structure and some others; about 12% of the full set was active somewhere. Unless noted, calls follow the shape of the full dose curve.

SMILES	SARS PLP yeast	Shiga inhibitor	Cycloheximide cs	NS1 inh
COc1cc(OC)nc(NC(=O)NS(=O)(=O)c2ccccc2Cl)n1	1%	-6	-1	1%
COc1cc(S(=O)(=O)N(C)C)ccc1F	-6%	-4	-3	2%
COc1ccc(C2/C(=C(/O)c3ccc(F)cc3)C(=O)C(=O)N2CCCN2CCOCC2)cc1OC (centres undefined)	-5%	-1	9	11%
Cc1ccccc1-c1ccc(CN2CCN(C)C(CCO)C2)cc1 (centres undefined)	0%	19*	11*	-2%
CCOc1ccc(NC(=S)NC(=O)C2CCCC2)cc1	22%	69*	16*	-4%
Cc1ccc(N=Cc2sc(O)c3ccccc23)c(C)c1	-4%	80*	34*	-4%
O=C(CSc1nnc(C2CC2)n1-c1ccccc1)N1CCCC1	15%	.	.	.
COc1ccc2nc(NC(=O)CCc3cc(OC)c(OC)c(OC)c3)sc2c1	2%	-16	8	.
Cc1ccc(OCCn2c(C)nc3ccccc32)cc1	-3%	.	1	-12%
Cc1cc(C)cc(OCC(=O)N2CCN(c3ncccn3)CC2)c1	5%	.	.	.
COc1ccc(/C(C)=N/NC(=O)CNC(=O)c2cccnc2)cc1	-1%	15	-1	1%
Cc1ccc(CNC(=O)CSCc2cccc(F)c2)cc1	-2%	65	46*	.
CCOc1ccc(NC(=S)N(CCOC)C(C)c2ccco2)cc1 (centres undefined)	6%	-2	-2	-43%
O=C(N/N=C/c1cccc(Oc2ccccc2)c1)c1cc[n+]([O-])cc1	-4%	13	2	.
O=C(CN1CCCC1)Nc1ccccc1Sc1ccc(Cl)cc1	0%	20	7	.
COc1cc(/C=C/C(=O)OC2CC3CCC2(C)C3(C)C)ccc1O (centres undefined)	-9%	23	14*	-86%
O=C(Nc1nc2ccccc2n1CCOc1ccccc1)c1ccco1	0%	80	48*	-26%
CNC(=O)[C@H]1O[C@@H](n2cnc3c(NCc4ccc(N)cc4)ncnc32)[C@H](O)[C@H]1O	.	.	.	-3%
O=[N+]([O-])c1cc(C(F)(F)F)ccc1Sc1ccc2ccccc2n1	2%	19	8	-3%
CC(C)(C)NC(=O)Cn1nnc(-c2cccs2)n1	0%	30*	31*	-7%
NNc1nc(-c2ccccc2)cc(-c2ccc(Br)cc2)n1	-10%	-9	2	-8%
COc1ccccc1NC(=O)COc1ccc(C(=O)NCc2ccccc2)cc1OC	-4%	.	.	.
O=C(Nc1cc2ccccc2oc1=O)c1ccccc1	-4%	87*	31*	.
C/C(Cc1ccccc1)=N\NC(=O)c1ccccn1	0%	89*	53*	-13%
Cc1ccc(NC(=O)Cn2c(=O)oc3ccccc32)c(C)c1	1%	.	-4	9%
SMILES	SARS PLP yeast	Shiga inhibitor	Cycloheximide cs	NS1 inh
CCN1C(C)=C(C(=O)OC(C)C)C(c2ccccc2Cl)C(C(=O)O)=C1C(=O)O (centres undefined)	.	-10	-7	.
CCCCc1ccc(-c2nc(-c3ccncc3)no2)cc1	3%	73*	39*	-3%
CC(C)c1ccc2nc(SCC(=O)NCC3CCCO3)c(C#N)cc2c1 (centres undefined)	-19%	71*	23	4%
COc1ccc(C(=O)O/N=C(\N)c2ccccn2)c(OC)c1	-1%	34	29*	-46%
O=C(NC1CCCC1)C1CCCN1C(=O)Nc1ccccc1 (centres undefined)	-2%	-13	-4	2%
COc1ccc(N2C(=O)N3[C@H](c4ccc(Br)cc4)[C@@H]4C(=O)N(C(C)(C)C)C(=O)[C@@H]4[C@]3(Cc3ccccc3)C2=O)cc1	2%	4	-1	8%
CC(C)c1ccc(NC(=O)c2ccccc2NC(=O)C2CC=CCC2C(=O)O)cc1 (centres undefined)	2%	60*	33*	?
CCc1noc(C)c1C(=O)N1CCC(CCC(=O)Nc2cccc(OC)c2)CC1	1%	-5	-1	-6%
Cc1nn(-c2ccc(NC(=O)c3ccncc3)cc2)c(C)c1Cl	2%	-2	-1	-14%
CC(=O)Nc1ccc(OS(=O)(=O)c2ccc(Cl)cc2)cc1	0%	40*	12	-17%
Cc1nc(SCc2ccc([N+](=O)[O-])cc2)n[nH]1	-4%	.	5.9*	-4%
Cc1cc2nc(C3CCCN(C(=O)NCc4ccccc4)C3)[nH]c2cc1C (centres undefined)	-2%	47	35*	5%
CCCSc1nn2c(=O)c3ccccc3nc2s1	-14%	66*	39*	-59%
O=C1c2ccccc2C(=O)N1CCC(=O)N1CCCc2ccccc21	-7%	65	34*	-9%
Cc1ccc(OCCn2cccc2/C=C2/C(=O)NC(=O)N(Cc3ccco3)C2=O)cc1	4%	37*	22*	2%
CN(C)c1ccc(/C=N/N=C(N)N)cc1[N+](=O)[O-]	0%	3	-1	1%
CN(Cc1ccccc1)C(=O)Cc1ccccc1	-1%	-3	-1	8%

High-throughput results deposited in PubChem by National Center for Advancing Translational Sciences (NCATS).
